From PubChem BioAssay
CIT2-GFP yeast: alters CIT2-GFP fluorescence in TOR pathway yeast screen | S. cerevisiae CIT2-GFP strain, flow cytometry, 3 h; 100 means same as DMSO wells | GFP response vs DMSO, % at 10 µM | 0.065% of 320,000 active | AID 2029;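 active = GFP response relative to DMSO above a set limit, near the screen mean plus 3 SD, cut at about 150% in these data; inconclusive = Fewer than 70 cells measured for a yeast strain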;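 note: ratio of well median GFP fluorescence to mean of DMSO wells on the plate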
RPL19A TOR yeast: yeast TOR pathway RPL19A-GFP modulation; S. cerevisiae RPL19A-GFP strain, flow cytometry, 3 h; active compounds read low; percent response vs DMSO, % at 10 µM; 0.3% of 330,000 active; AID 2025;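 active = percent response vs DMSO below 50%; inconclusive = fewer than 70 events counted for the yeast strain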;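 note: median channel GFP fluorescence of the barcoded RPL19A-GFP strain; ratio of sample median GFP to plate DMSO average so 100% = DMSO; lower means less RPL19A-GFP as with rapamycin TOR inhibition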
LAP4-GFP MLPCN: alters LAP4-GFP fluorescence in TOR pathway yeast screen; AID 2023; 0.34% of 320,000 active; S. cerevisiae LAP4-GFP multiplex, flow cytometry GFP, 3 h; median GFP as percent of DMSO wells; GFP response vs DMSO, % at 10 µM;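 active = GFP response vs DMSO above a set limit, about the screen mean plus 3 SD, cut at about 150% in these data; inconclusive = under 70 cell events counted for the yeast strain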
MEP2-GFP yeast: modulators of TOR pathway MEP2-GFP in S. cerevisiae. GFP response vs DMSO, % at 10 µM. S. cerevisiae MEP2-GFP strain, flow cytometry GFP, 3 h; 100% = DMSO control level. AID 2016. 0.51% of 330,000 active;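 active = GFP response versus DMSO above a set limit, roughly screen mean plus 3 SD, cut at about 180% in these data; inconclusive = fewer than 70 cells counted for a yeast strain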;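 note: median GFP fluorescence of the barcode-gated MEP2-GFP cells per well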
AGP1-GFP MLPCN: modulators of TOR pathway AGP1-GFP in S. cerevisiae. 0.02% of 320,000 active. GFP response vs DMSO, % at 10 µM. S. cerevisiae AGP1-GFP multiplex flow cytometry, 3 h; GFP as percent of DMSO wells. AID 2066;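 active = GFP response relative to DMSO above a set limit, near screen average plus 3 SD, cut at about 150% in these data; inconclusive = fewer than 70 cells counted for the yeast strain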;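 note: median GFP channel fluorescence of the gated AGP1 strain per well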
* = called active by the depositor; ? = inconclusive; . = no result given; [ ] = dose if it differs, or a comment. Compounds with a hit are over-represented: about 0.93% of the library has one in this group of screens.

SMILES | CIT2-GFP yeast | RPL19A TOR yeast | LAP4-GFP MLPCN | MEP2-GFP yeast | AGP1-GFP MLPCN
COc1ccccc1NC(=O)CC(=O)Nc1ccccc1OC | 100 | 103 | 89 | 101 | 97
CC(C)c1nnc(NC(=O)c2ccc3c(c2)OCO3)s1 | 103 | 99 | 100 | 97 | 98
Cc1cc(Oc2nc3ccccn3c(=O)c2/C=C(\C#N)C(=O)NC2CCS(=O)(=O)C2)ccc1Cl (stereo not given) | ? | 60 | 81 | 533*[may fluoresce violet] | 13
N#Cc1c(N)nc(SCc2ccccc2)c(C#N)c1-c1ccco1 | ? | 17*[may fluoresce violet] | ? | ? | ?
Cc1ccccc1NC(=O)NC1(C(=O)N2CCN(C)CC2)CCCCC1 | ? | 45*[may fluoresce violet] | 91 | 282*[may fluoresce violet] | ?
CCCC1=C(C(=O)OCC)C(c2sccc2C)n2ncnc2N1 (stereo not given) | 108 | 110 | 115 | 107 | 104
CCCNC(=O)COC(=O)c1ccc(S(=O)(=O)N2CCCC2)cc1 | 193* | 114 | 240* | 264* | 119
Nc1nc(-c2ccc3c(c2)CCCC3)c(CC(=O)O)s1 | ? | 32*[may fluoresce violet] | 91 | 719*[may fluoresce violet] | 30
CCOc1ccc(/C=C/C(=O)c2cc(Br)ccc(=O)c2O)cc1 | 91 | 96 | 102 | 94 | 84
Cc1nc2ccccc2n2c(O)c(CC(=O)O)cc12 | 99 | 66 | 97 | 196* | 67
NC(=O)C1CCN(C(=O)CCc2nc3sc4c(c3c(=O)[nH]2)CCCC4)CC1 | 90 | 89 | 96 | 93 | 94
CC(=O)Nc1ccc(NC(=O)c2ccccc2F)cc1 | ? | 79 | 99 | 177* | 21
C/C(=N/N1CCN(Cc2cccc3ccccc23)CC1)c1ccco1 | 102 | 104 | 109 | 103 | 115
CCOC(=O)C1CCN(C(=O)C(=O)Nc2ccc3nc4n(c(=O)c3c2)CCCCC4)CC1 | 97 | 99 | 100 | 99 | 101
COc1ccccc1NC(=O)NC1CCCCCCC1 | 92 | 119 | 76 | 104 | 93
COc1ccc(C(C)NCCC(c2ccc(OC(C)C)cc2)c2ccccc2OC)cc1 (stereo not given) | 99 | 101 | 105 | 103 | 96
CCOC(=O)Cc1csc(NC(=O)CSc2nnc(-c3ccc(F)cc3)o2)n1 | 104 | 101 | 111 | 108 | 102
O=C(c1ccc([N+](=O)[O-])s1)N1CCN(c2ccccn2)CC1 | 102 | 105 | 104 | 105 | 110
CN(C(=O)CC1C(=O)NCCN1Cc1ccccc1C(F)(F)F)C1CCOCC1 (stereo not given) | 94 | 92 | 103 | 100 | 106
COC(=O)Cn1cc(/C=C/c2cc[n+](C)cc2)c2ccccc21 | 112 | 100 | 109 | 114 | 106
COc1ccccc1CNC(=O)c1cnccn1 | ? | 29*[may fluoresce violet] | 103 | 186*[may fluoresce violet] | ?
Cc1ccc(C)c(CSC2=NCCN2S(=O)(=O)c2ccccc2)c1 | 95 | 106 | 121 | 115 | 109
C[C@@]12C(=O)Nc3cc(Cl)ccc3C(=O)N1[C@H]1c3ccccc3OC[C@@H]1[C@@H]2c1ccccc1 | 97 | 102 | 121 | 90 | 88
O=c1c2ccccc2nc(-c2ccccc2)n1CCN1CCOCC1 | 105 | 93 | 163* | 134 | 128
CCNS(=O)(=O)c1ccc(CCC(=O)N2CCc3ccccc3C2)cc1 | 112 | 101 | 88 | 114 | 107
SMILES | CIT2-GFP yeast | RPL19A TOR yeast | LAP4-GFP MLPCN | MEP2-GFP yeast | AGP1-GFP MLPCN
N=c1c(C(=O)NCC2CCCO2)cc2c(=O)n3ccccc3nc2n1Cc1ccc(F)cc1 (stereo not given) | ? | 14*[may fluoresce violet] | 59 | 179*[may fluoresce violet] | ?
Cc1cccc(/N=C/c2c(O)ccc3oc4c(c23)CCCC4)n1 | 97 | 101 | 84 | 92 | 94
CN(C(=O)c1ccccc1F)C(c1ccccc1)c1ccccc1 | 90 | 101 | 87 | 100 | 92
CCC(=O)OC1(C)C(=O)C2=COC(c3ccc(OC)cc3)=CC2=C(Br)C1=O (stereo not given) | 57 | 84 | 137 | 89 | 45
COc1ccccc1N1CCN(S(=O)(=O)c2c(C)sc3ncn(CC(=O)NCCN(C)C)c(=O)c23)CC1 | ? | 50 | 90 | 258*[may fluoresce violet] | ?
O=C(CN(c1ccc(F)cc1)S(=O)(=O)c1ccccc1)NCCSC1CCCCC1 | 103 | 101 | 94 | 104 | 98
COC(=O)C1=C(C)N(CCc2ccccc2)C(=O)C1 | ? | 44*[may fluoresce violet] | 86 | 189*[may fluoresce violet] | ?
COc1ccc(N(CC(=O)NCCc2ccc(Cl)cc2)S(=O)(=O)c2c(C)[nH]c(=O)[nH]c2=O)cc1 | 98 | 100 | 100 | 100 | 106
CS(=O)(=O)N1CCN(c2ccccc2NC(=O)c2cc3ccccc3o2)CC1 | ? | 24*[may fluoresce violet] | 88 | 345*[may fluoresce violet] | ?
CCOC(=O)C1CCN(S(=O)(=O)c2cccc(-c3cn4cc(C)ccc4n3)c2)CC1 | ? | 46*[may fluoresce violet] | 98 | 373*[may fluoresce violet] | ?
Cc1cc(Cl)ccc1OCCCC(=O)N1CCOCC1 | ? | 36*[may fluoresce violet] | 75 | 222*[may fluoresce violet] | ?
CNc1nc(N)c(C(=O)Nc2cc(C)on2)s1 | 95 | 93 | 103 | 98 | 103
Cc1ccc(-c2nc(C=Nc3ccccc3)c(O)o2)cc1 | 90 | 103 | 113 | 101 | 98
Cc1ccc(N(C(=O)c2snc(C(N)=O)c2N)C(C(=O)NCc2ccccc2)c2ccncc2)c(C)c1 (stereo not given) | ? | 38*[may fluoresce violet] | 58 | 210*[may fluoresce violet] | ?
COc1ccccc1N1CCN(C2CCCN(Cc3ccc(Cl)cc3)C2)CC1 (stereo not given) | 101 | 103 | 82 | 103 | 97
N=c1c(C(=O)NCC2CCCO2)cc2c(=O)n3ccccc3nc2n1Cc1cccnc1 (stereo not given) | ? | 14*[may fluoresce violet] | ? | ? | ?
COc1ccc(N2CCN(C(C)C(=O)N(C)Cc3ccccc3)CC2)cc1 (stereo not given) | 91 | 94 | 88 | 90 | 87
COc1ccccc1/C=N\Nc1ccccc1[N+](=O)[O-] | . | 39*[may fluoresce violet] | . | 299*[may fluoresce violet] | .
Cc1cc(-c2csc(NC(=O)c3cc4ccccc4o3)n2)c(C)n1C | 86 | 91 | 99 | 91 | 98
CCNc1nc(-c2ccc(Cl)cc2)cs1 | 86 | 86 | 167* | 91 | 87
COc1ccc(C(=O)ON=C2CCN(c3ccc([N+](=O)[O-])cc3)CC2)cc1 | 93 | 100 | 150* | 101 | 64
N=c1c(C(=O)NC2CCCC2)cc2c(=O)n3ccccc3nc2n1CCN1CCOCC1 | ? | 37*[may fluoresce violet] | 79 | 216*[may fluoresce violet] | ?
COc1ccc(C(=O)N/N=C/c2c[nH]c3ccccc23)cc1 | ? | 17*[may fluoresce violet] | ? | 247*[may fluoresce violet] | ?
